According to PubChem BioAssay (EPA / NIEHS):
Records with an inconclusive call do not appear. Activity calls are given as the source filed them. Rule for the calls, unless noted: active = hit-call score of the fitted dose curve at least 0.9, where 1 is the maximum; inconclusive = response in the unintended direction; inactive = score below 0.9.

Test: CCTE_Harrill_HTTr_Apoptosis_MCF7: CCTE's 6-hour Apoptosis Assessment for the High-Throughput Transcriptomics (HTTr) Platform, in MCF-7 cells cultured in DMEM + 10% fetal bovine serum, Harrill Lab (AID 2284011; active = hit-call score of the fitted dose curve at least 0.9, where 1 is the maximum; inactive = score below 0.9)
How it was run: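 Cells are dosed with test chemicals at eight concentrations and imaged 6 hours later for caspase-3/7 activity using a green fluorogenic detection reagent. Activity is fitted in both directions against DMSO controls.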

| SMILES | outcome |
| --- | --- |
| CNC(=O)O/N=C/C(C)(C)S(C)(=O)=O | inactive |
| Nc1ncn[nH]1 | inactive |
| CC(C)N(C(=O)CCl)c1ccccc1 | inactive |
| N#CCC#N | inactive |
| C[CH2][Hg][S]c1ccccc1C(=O)O | inactive |
| CCOc1cc(C=O)ccc1O | inactive |
| CCOC(=O)CCN(SN(C)C(=O)Oc1cccc2c1OC(C)(C)C2)C(C)C | inactive |
| CCOP(=S)(OCC)O/N=C(\C#N)c1ccccc1 | inactive |
| O=C(O)COc1ccc(Cl)cc1 | inactive |

Test: CCTE_Harrill_HTTr_CellCount_MCF7: CCTE's Cell Proliferation Assessment for the High-Throughput Transcriptomics (HTTr) Platform, Harrill Lab (AID 2284012);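 note: cells exposed to compound for six hours; intended direction is loss of nuclei count meaning fewer cells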
How it was run: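 Cell count served as viability reporter: loss of Hoechst-stained nuclei, counted by high content imaging, marks decreased growth or survival. Exposure was 6 h in MCF-7 cells across eight concentrations, with DMSO as baseline.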

| SMILES | outcome | AC50 |
| --- | --- | --- |
| COc1ccccc1N | inactive |  |
| Brc1c(Br)c(Br)c(Oc2c(Br)c(Br)c(Br)c(Br)c2Br)c(Br)c1Br | inactive |  |
| OC[C@@H](O)[C@H]1O[C@@H]2O[C@H](C(Cl)(Cl)Cl)O[C@@H]2[C@H]1O | inactive |  |
| CCCSP(=S)(OCC)Oc1ccc(Cl)cc1Cl (stereo not given) | inactive |  |
| COCCl | inactive |  |
| CCOCn1c(-c2ccc(Cl)cc2)c(C#N)c(Br)c1C(F)(F)F | inactive |  |
| CC(C)=CC1C(C(=O)OCc2cccc(Oc3ccccc3)c2)C1(C)C (stereo not given) | inactive |  |
| Clc1cccc(Cl)c1 | inactive |  |
| C[C@H]1C(=O)O[C@@H]2CCN3CC=C(COC(=O)[C@](C)(O)[C@]1(C)O)[C@H]23 | inactive |  |
| O=C(NC(=O)c1c(F)cccc1F)Nc1ccc(Cl)cc1 | inactive |  |
| Cc1cccc(C)c1NC(=O)CN1CCCC1=O | inactive |  |
| O=CCCl | inactive |  |
| O=S1(=O)OC(c2cc(Br)c(O)c(Br)c2)(c2cc(Br)c(O)c(Br)c2)c2ccccc21 | inactive |  |
| C1CCC(C2CCCCC2)CC1 | inactive |  |
| O=C1C=CC(=O)c2ccccc21 |  | 76.2 µM (active) |
| CCOC(=O)OC1=C(c2cc(C)ccc2C)C(=O)NC12CCC(OC)CC2 (stereo not given) | inactive |  |

| SMILES | outcome | AC50 |
| --- | --- | --- |
| O=C1C[C@@H]2OCC=C3CN4CC[C@]56c7ccccc7N1[C@H]5[C@H]2[C@H]3C[C@H]46 | inactive |  |
| Cc1cc(SCc2sc(-c3ccc(C(F)(F)F)c(F)c3)nc2C)ccc1OCC(=O)O | inactive |  |
| Cc1cc(Cl)ccc1N | inactive |  |
| CCOC(=O)c1ccccc1S(=O)(=O)NC(=O)Nc1nc(Cl)cc(OC)n1 | inactive |  |
| O=[N+]([O-])c1ccc(Cl)c([N+](=O)[O-])c1 | inactive |  |
| CNC(=O)CSP(=O)(OC)OC | inactive |  |
| CNC(=O)O/N=C/C(C)(C)S(C)(=O)=O | inactive |  |
| Nc1ncn[nH]1 | inactive |  |
| CC(C)N(C(=O)CCl)c1ccccc1 | inactive |  |
| N#CCC#N | inactive |  |
| C[CH2][Hg][S]c1ccccc1C(=O)O |  | 50 µM (active) |
| CCOc1cc(C=O)ccc1O | inactive |  |
| CCOC(=O)CCN(SN(C)C(=O)Oc1cccc2c1OC(C)(C)C2)C(C)C | inactive |  |
| CCOP(=S)(OCC)O/N=C(\C#N)c1ccccc1 | inactive |  |
| O=C(O)COc1ccc(Cl)cc1 | inactive |  |
